# An excerpt weighted towards active compounds, which were near 3% of everything screened.
# HTR1E agonist – 5-HT1E receptor agonists, primary screen, cell-based, HTS; CHO 5-HT1E Ga15 NFAT-bla reporter, FRET; 0% DMSO wells, 100% control agonist wells; activation, % at 6 µM; actives 0.69% (n = 65,000); AID 574, 2007;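 active = activation above a set limit, the screen-wide mean activation plus 3 SD, cut at about 8.5% in these data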;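 also: 100% = positive control agonist at 1 µM giving full maximal response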
# 5-HT1A blocker – human 5-HT1a receptor antagonists, primary screen, cell-based, CHO, Ga15 NFAT-bla reporter | 5-hydroxytryptamine receptor 1A (Homo sapiens), P08908 | CHO 5-HT1a Ga15 NFAT-bla reporter, antagonist mode | inhibition, % at 10 µM | actives 0.68% (n = 62,000) | AID 612, 2007;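 active = inhibition above the mean of all tested compounds plus 3 SD, cut at about 43% in these data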;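 also: receptor stimulated by 5-CT agonist at 100 nM near EC80; beta-lactamase reporter measured by ratiometric fluorescence of a cleavable substrate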
# Target sequence (P08908 whole entry, looked up): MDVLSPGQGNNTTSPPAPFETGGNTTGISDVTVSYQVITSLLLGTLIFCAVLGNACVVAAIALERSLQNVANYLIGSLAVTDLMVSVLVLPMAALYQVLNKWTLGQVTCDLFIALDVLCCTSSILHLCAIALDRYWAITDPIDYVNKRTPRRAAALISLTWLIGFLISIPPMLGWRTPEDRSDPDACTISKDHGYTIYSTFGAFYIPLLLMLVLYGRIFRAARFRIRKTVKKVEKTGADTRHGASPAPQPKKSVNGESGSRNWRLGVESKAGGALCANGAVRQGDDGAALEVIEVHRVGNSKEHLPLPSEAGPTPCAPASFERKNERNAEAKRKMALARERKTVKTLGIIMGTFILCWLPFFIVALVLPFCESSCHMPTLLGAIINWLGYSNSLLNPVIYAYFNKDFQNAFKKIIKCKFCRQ
# 5HT1a ag – human 5-HT1a receptor agonists, primary screen, cell-based, CHO, Ga15 NFAT-bla reporter. CHO 5-HT1a Ga15 NFAT-bla reporter, FRET ratio; 0% basal, 100% maximal reference agonist. activation, % at 10 µM. actives 0.56% (n = 65,000);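 active = activation above the screen-wide mean activation plus 3 SD, cut at about 19% in these data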;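 also: 0% = DMSO wells and 100% = 5-CT at EC100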
# Her2 expr inh – inhibitors of Her2 protein expression, primary screen, SKBR-3 cells, AlphaScreen, 66K library. Receptor tyrosine-protein kinase erbB-2 (Homo sapiens), P04626. AID 645, 2007. SKBR-3 HER2 protein level, 18-24 h; active compounds read low. HER2 level % of control, % at 10 µM. actives 0.69% (n = 65,000);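 active = HER2 level under 5% of the carrier-only control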;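 also: 100% = DMSO carrier and 0% = 500 nM PU-H71 HSP90 inhibitor; lower value means stronger loss of Her2 protein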
# HTR1E antagonist – 5-HT1E receptor antagonists, primary screen, cell-based, HTS | AID 571, 2007 | inhibition, % at 6 µM | actives 0.99% (n = 65,000) | CHO 5-HT1E Ga15 NFAT-bla reporter, FRET, antagonist;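 active = inhibition above a set limit, the mean inhibition across every tested compound plus 3 SD, cut at about 29% in these data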;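 also: signal is the 460 over 535 nm emission ratio of beta-lactamase substrate; 0% = agonist plus DMSO wells and 100% = wells without agonist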
# Numbers without * were called inactive; . = no result shown.
SMILES,HTR1E agonist,5-HT1A blocker,5HT1a ag,Her2 expr inh,HTR1E antagonist
CC(=O)OCC(=O)c1ccc2ccn(C(C)=O)c2c1,0,2,-2,65,-5
CCOC(=O)CSc1nc2c(sc(=S)n2Cc2ccco2)c(=O)n1-c1ccc(F)cc1,0,50*,0,106,11
CNc1nc(SCc2ccccc2)nc(N2CCOCC2)n1,0,0,-7,72,33*
CC1(C)CC(=O)C2=C(C1)N(c1cccc(O)c1)C1=C(C2)C(=O)CC(C)(C)C1,1,20,0,59,30*
CN(C)c1ccnc(SCc2ccccc2Cl)c1C#N,0,-13,2,185,2
O/N=C1\CCCc2oc3c(c21)CCCC3,1,-13,0,77,-1
O=S(=O)(NCc1ccc2c(c1)OCO2)c1cnc[nH]1,0,4,-3,107,0
COC(=O)C1=C(C)NC2=C(C(=O)CCC2)C1c1ccccn1 (configuration not stated),1,2,-2,98,12
Oc1c(CN2CCc3ccccc3C2)cc(Cl)c2cccnc12,0,25,30*,6,18
CCOc1cc2[nH]c(=O)n(CC3CCC(C(=O)NC(C)CC)CC3)c(=O)c2cc1OCC (configuration not stated),0,-5,-1,101,3
CN1CCN(c2nc(-c3ccccc3)c3cc(Cl)ccc3n2)CC1,8,-30,30*,30,0
O=C(CCNS(=O)(=O)c1cccs1)NCc1ccco1,0,-12,-6,69,0
Cc1ccc(-n2c(=O)c(C#N)cc3c(=O)n4ccccc4nc32)cc1,8,-25,30*,102,-6
Oc1c(C(Nc2ccccn2)c2ccccn2)ccc2cccnc12 (configuration not stated),0,48*,-2,63,43*
Cc1c(C(=O)OCCOC(C)C)[nH]c2c1C(=O)CC(c1ccco1)C2 (configuration not stated),-1,63*,-3,42,81*
CN1CC2=Cc3ccccc3OC23Oc2ccccc2C=C3C1,0,35,0,-7.0*,4
COc1ccc(C2C=C(c3ccc(Br)s3)Nc3ncnn32)cc1OC (configuration not stated),0,34,-2,58,34*
CC(=O)Nc1ccccc1Sc1ccccc1,-1,22,-2,119,32*
CCCn1nnnc1SCC(=O)NCc1ccc2c(c1)OCO2,-1,-7,-1,100,8
N=c1n(CCN2CCCCC2)c2ccccc2n1CC(O)c1cccc(Br)c1 (configuration not stated),0,54*,-5,35,-1
CC(C)Cc1nc2oc3c(N4CCN(C)CC4)ncnc3c2c2c1CCCC2,0,6,-1,78,14
O=C(NC(=O)N1CCN(c2cccc(Cl)c2)CC1)c1ccccc1,14*,12,3,104,8
O=C1CCCc2sc3c(c2N1)CCCCC3,11*,-1,1,116,2
O=S(=O)(NC1CC1)c1ccc(S(=O)(=O)N2CCN3CCCC3C2)cc1 (configuration not stated),-1,-21,-1,102,-8
CCOc1ccc(NC(=O)C2CSC(c3ccncc3)=N2)cc1 (configuration not stated),0,-2,3,111,7
SMILES,HTR1E agonist,5-HT1A blocker,5HT1a ag,Her2 expr inh,HTR1E antagonist
COc1cc(C(Nc2ccccn2)c2ccc3ccc(C)nc3c2O)cc(OC)c1O (configuration not stated),-1,33,-1,27,16
COc1cc(CC(=O)NCc2ccc3c(c2)OCO3)cc(OC)c1OC,1,-2,0,81,0
O=S(=O)(c1ccc(Oc2ccc(S(=O)(=O)N3CCOCC3)cc2)cc1)N1CCOCC1,0,-12,-1,63,7
Cc1c(C(=O)O)[nH]c2c1C(=O)CC(c1ccccc1)C2 (configuration not stated),0,-12,0,112,5
O=C1c2[nH]nc(-c3ccccc3O)c2C(c2ccccc2)N1Cc1ccco1 (configuration not stated),0,44*,2,101,-8
O=C(C1CC1)N1CCc2cc(Br)cc(S(=O)(=O)NCC3COc4ccccc4O3)c21 (configuration not stated),-1,4,1,266,-6
Cc1cc(S(=O)(=O)N(Cc2ccc3c(c2)OCO3)CC2CCCO2)ccc1-n1cnnn1 (configuration not stated),0,18,1,107,11
COC(=O)c1[nH]c2c(c1C)C(=O)CC(c1cc(OC)ccc1OC)C2 (configuration not stated),-1,37,-2,45,20
COc1cccc(CNC(=O)Cn2cccc2)c1,24*,-2,-2,81,-8
O=C(Nc1ccc(N2CCOCC2)cc1)Nc1ccc2nc(-c3ccco3)c(-c3ccco3)nc2c1,0,40,-1,21,67*
Clc1ccc2nc(N3CCNCC3)nc(-c3ccccc3)c2c1,14*,.,55*,104,-4
CN(C)S(=O)(=O)c1ccc(S(=O)(=O)N(Cc2ccco2)Cc2ccccc2Cl)cc1,-1,22,-2,73,32*
NC(=O)CSc1nnc(-c2ccncc2)n1CCc1ccccc1,-1,0,-3,126,2
CCC(NC(=O)NCc1cccnc1)(C(F)(F)F)C(F)(F)F,0,7,5,74,7
CC1(C)CC(=O)C(C=NCCN2CCN(CCc3ccccc3)CC2)=C(O)C1,-1,.,0,134,7
COCCOC(=O)c1[nH]c2c(c1C)C(=O)CC(c1ccc(N(C)C)cc1)C2 (configuration not stated),0,4,-6,79,9
CCCC(=O)Nc1cccc(NC(=O)c2ccc3c(c2)OCO3)c1,14*,5,-1,73,3
CCCCOC(=O)Nc1ccc(S(=O)(=O)Nc2nc(C)cc(C)n2)cc1,12*,.,6,95,11
c1cncc(-c2nc(N3CCCCCC3)c3ccccc3n2)c1,0,6,3,87,11
Cc1cc(=O)oc2cc3c(cc12)OCCO3,0,3,-1,105,-3
CCc1nn2cc(-c3ccccc3)nc2s1,0,8,-1,.,-4
CCOc1ccc2nc(NCCCNS(=O)(=O)c3ccccc3)c(C#N)cc2c1,0,-2,-1,88,9
CCOC(=O)CCc1nn(C)c(=O)c2ccccc12,0,-4,1,98,40*
CC(=O)N=c1c(C#N)cc2c(=O)n3cccc(C)c3nc2n1CC(C)C,2,-10,4,86,7
CN(CCNC(=O)c1cn(C)c2ccc(S(=O)(=O)N(C)C)cc2c1=O)CCc1ccccc1,1,-1,-1,82,0
CSCCOC(=O)c1[nH]c2c(c1C)C(=O)CC(c1ccco1)C2 (configuration not stated),1,27,0,38,57*

# Screening data (PubChem)
